# Laboratory results reported in PubChem BioAssay AID1259400 (National Center for Advancing Translational Sciences (NCATS), 2018).
# Where “and” joins values, the source holds several entries; their conditions need not be identical. Equal values may be shown once. The campaign covered roughly 350,000 compounds. About 2,100 (0.6%) were called active. Another 1% or so got no clear call; they are omitted. The sample holds actives, similar compounds and a random draw of the others, so the mix is not that of the screen.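 Rule for the calls: active = activity change of -60% or lower, but not beyond a set lower limit; inconclusive = change between -60% and -40%, or beyond the set limit; inactive = change above -40%.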
# Target: Relaxin receptor 1 (Homo sapiens) (UniProt Q9HBX9)
# Assay: qHTS Assay for Antagonists of the Relaxin Receptor RXFP1
# Settings: HEK293-RXFP1, relaxin-stimulated cAMP HTRF, 30 min; at 57.5 µM; hits give low values
# % is set by controls: 0 for no effect and ±100 for the full control effect.
# Relaxin receptor 1 (Homo sapiens), sequence (Q9HBX9 whole entry, looked up): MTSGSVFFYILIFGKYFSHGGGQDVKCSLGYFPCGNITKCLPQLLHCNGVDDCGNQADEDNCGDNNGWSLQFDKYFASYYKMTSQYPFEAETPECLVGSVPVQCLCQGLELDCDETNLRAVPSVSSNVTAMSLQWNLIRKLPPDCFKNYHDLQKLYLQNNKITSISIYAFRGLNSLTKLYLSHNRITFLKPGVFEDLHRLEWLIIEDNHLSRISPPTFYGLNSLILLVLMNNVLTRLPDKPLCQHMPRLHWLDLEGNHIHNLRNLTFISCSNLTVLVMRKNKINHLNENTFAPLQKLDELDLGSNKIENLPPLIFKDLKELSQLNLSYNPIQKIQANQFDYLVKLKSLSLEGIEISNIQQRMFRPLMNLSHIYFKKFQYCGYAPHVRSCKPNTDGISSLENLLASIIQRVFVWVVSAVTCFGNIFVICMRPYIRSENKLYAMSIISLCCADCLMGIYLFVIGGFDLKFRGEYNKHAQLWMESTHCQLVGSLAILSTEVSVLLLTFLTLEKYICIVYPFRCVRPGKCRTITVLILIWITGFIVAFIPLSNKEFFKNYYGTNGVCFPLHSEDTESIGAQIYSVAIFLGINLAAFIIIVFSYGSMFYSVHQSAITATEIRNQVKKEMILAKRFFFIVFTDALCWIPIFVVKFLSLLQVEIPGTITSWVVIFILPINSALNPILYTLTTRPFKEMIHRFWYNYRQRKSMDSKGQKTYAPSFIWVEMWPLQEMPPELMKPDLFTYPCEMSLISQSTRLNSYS
row,Structure (SMILES),"activity change, negative = inhibition"
1,COCCn1c(=S)[nH]c2cc(C(=O)NCCc3ccc(OC)c(OC)c3)ccc2c1=O,2.84% (inactive)
2,Cc1cc(O)c(C(c2ccccc2)N2CCN(c3ccccc3F)CC2)c(=O)n1Cc1ccco1 (stereo unspecified),-24.2% (inactive)
3,CCC(=O)N1CCc2cc(Br)cc(S(=O)(=O)CCC(=O)NCCc3ccc(OC)c(OC)c3)c21,-17.8% (inactive)
4,CCN1CCC(O)(/C=C/c2ccc(C)cc2)C(C(=O)/C=C/c2ccc(C)cc2)C1 (stereo unspecified),-75.3% (active)
5,O=c1c(=O)n(Cc2c(F)cccc2Cl)ccn1Cc1ccccc1,-0.809% (inactive)
6,COC(=O)c1c(NC(=O)c2cc(=O)c3c(C)cc(C)cc3o2)sc2c1CCCC2,3.21% (inactive)
7,COC(=O)c1cc(Cl)c(NC(C)=O)cc1OC,-14.6% (inactive)
8,CC(=O)Nc1cccc(C(=O)OCC(=O)Nc2nnc(-c3ccccc3)o2)c1,-4.64% (inactive)
9,CCN1CCN(c2cc(C)c3cc(NC(=O)c4cc(Cl)ccc4OC)ccc3n2)CC1,-19.5% (inactive)
10,c1ccc(CCc2ccccn2)cc1,-14.5% (inactive)
11,Oc1ccc(/C=N/Nc2ccc(C(F)(F)F)cn2)cc1O,-72.1% (active)
12,Cc1cc(C)c2oc(C(=O)Nc3ccc(S(=O)(=O)N4CCCCCC4)cc3)cc(=O)c2c1,-1.32% (inactive)
13,Cc1ccccc1CNC(=O)CCC(=O)N1Cc2ccccc2Oc2ncccc21,-120% (active)
14,O=C(CSc1oc(-c2ccc(F)cc2)nc1S(=O)(=O)c1ccc(Br)cc1)NC1CCCCC1,-5.96% (inactive)
15,O=[N+]([O-])c1c(NCCO)cc(Sc2nc3ccccc3s2)c2nonc12,-71% (active)
16,CCOc1ccc(NC(=O)c2c(NCc3cccc(OC)c3OC)sc3c2CCC3)cc1,-17.6% (inactive)
17,Cn1c(SCC(=O)N2CCCc3ccccc32)ncc(C(=O)Nc2ccc(F)cc2)c1=O,-2.51% (inactive)
18,COC(=O)c1ccc(NCc2cc(O)ccc2O)cc1,-28.1% (inactive)
19,CCn1c(CSc2nc(C)cc(C)n2)nnc1SCC(N)=O,13.9% (inactive)
20,S=c1[nH]nc(-c2cc(-c3ccsc3)n[nH]2)n1-c1ccccc1,-4.32% (inactive)
21,CC(O)COc1ccccc1 (stereo unspecified),1.89% (inactive)
22,O=C(CCC(=O)N1CC2CCCN2c2ccccc21)NCc1ccccc1Cl (stereo unspecified),-15% (inactive)
23,CCc1nnc(SCc2c(F)cccc2Cl)c2cc3sccc3n12,3.15% (inactive)

row,Structure (SMILES),"activity change, negative = inhibition"
1,CC1CCN(S(=O)(=O)c2ccc3c(ccn3CCC(=O)NCc3ccc(N(C)C)cc3)c2)CC1,-7.88% (inactive)
2,Cc1cc(NC(=O)CSc2nnc(-c3ccc(Cl)s3)o2)no1,-21% (inactive)
3,O=C(NNC(=O)C1CCN(c2ncccn2)CC1)c1ccccc1,0.68% (inactive)
4,CCCNC(=O)CCC(=O)N1Cc2ccccc2Oc2ncccc21,-2.12% (inactive)
5,COc1cc(C(=O)NCc2ccc3c(c2)cc(C)n3C)cc(OC)c1OC,12% (inactive)
6,Cc1cc(NC(=O)c2cccc(Cl)c2)ccc1-c1cc2ccccc2oc1=O,-4.13% (inactive)
7,Cc1ccc(-c2nc(S(=O)(=O)c3ccc(C)cc3)c(N3CCCCCC3)o2)cc1,2.42% (inactive)
8,CCOC(=O)c1c(C)[nH]c(=S)c(C#N)c1-c1ccccc1,-118% (active)
9,COc1ccc(OC)c(CNC(=O)C2CCCN(c3nc4ccccc4o3)C2)c1 (stereo unspecified),24.2% (inactive)
10,O=C(NCCS(=O)(=O)N1CCN(c2ccc(F)cc2)CC1)c1ccccc1Br,-4.07% (inactive)
11,O=C(CSc1ccc([N+](=O)[O-])cn1)Nc1ccc(N2CCOCC2)c(Cl)c1,-1.58% (inactive)
12,COCCCNC(=O)c1c(NC(=O)c2cc(=O)c3cc(C)c(C)cc3o2)sc2c1CCCC2,-4.73% (inactive)
13,CC(C)N=C1CCCC1C(=S)SSC(=S)C1CCCC1=NC(C)C (stereo unspecified),-72.7% (active)
14,O=C(/C=C/c1cc2c(cc1Br)OCO2)NCc1ccc(Cl)cc1,0.543% (inactive)
15,CC(=O)N/N=C(\C)c1ccc(Br)cc1Br,3.93% (inactive)
16,CCOc1ccc(S(=O)(=O)c2cn(Cc3ccccc3)c3ccc(OCC)cc3c2=O)cc1,-11.7% (inactive)
17,CCN(C(=O)CN1C(=O)/C(=C/c2ccc(F)cc2)SC1=S)C1CCS(=O)(=O)C1 (stereo unspecified),5.31% (inactive)
18,c1ccc(CN=C2Nc3ccccc3CS2)nc1,-70.7% (active)
19,CCCSc1ncc(Cl)c(C(=O)Nc2c(C(=O)Nc3ccccc3)oc3ccccc23)n1,4.58% (inactive)
20,CCCCOCCOC(=O)c1cccnc1,8.56% (inactive)
21,CCc1ccccc1NC(=O)c1sc2nc3c(cc2c1N)CN(Cc1ccccc1)CC3,-0.166% (inactive)
22,Cc1cc(C)cc(NC(=O)Cn2nc(N3CCN(c4ccccc4)CC3)ccc2=O)c1,-7.03% (inactive)
23,CCc1ccc(S(=O)(=O)c2nnn3c2nc(N2CCN(CC)CC2)c2sccc23)cc1,-12.6% (inactive)

row,Structure (SMILES),"activity change, negative = inhibition"
1,Cc1ccc(C2C=C(c3ccc(Cl)cc3)Nc3nc(NC(=O)CCC(=O)O)nn32)cc1 (stereo unspecified),-0.127% (inactive)
2,CO/N=C(\C(=O)N[C@@H]1C(=O)N2C(C(=O)O)=C(Cn3nnc(C)n3)CS[C@H]12)c1csc(N)n1,10% (inactive)
3,Cc1cc2c(cc3c(SCc4cccc(Cl)c4)nnc(C)n32)o1,-4.3% (inactive)
4,CC(=O)Oc1ccccc1C(=O)Nc1ncc([N+](=O)[O-])s1,-60.7% (active)
5,Cc1nn(C)cc1/C=N/NC(=O)c1sc2ccccc2c1Cl,-67.1% (active)
6,CC(C)(C)CC(C)(C)NCC(O)COCCOc1ccc(Br)cc1 (stereo unspecified),-90.2% (active)
7,CC1(C(=O)N/N=C/c2cc3c(cc2Br)OCO3)CC1(Br)Br (stereo unspecified),-82.7% (active)
8,Cc1ccc(N(C(=O)c2snc(C(N)=O)c2N)C(C(=O)NCC2CCCO2)c2c[nH]c3ccccc23)cc1 (stereo unspecified),-19% (inactive)
9,O=c1cnnc(Nc2ccccc2F)[nH]1,-93.6% (active)
10,O=C(Nc1nnc(S(=O)(=O)N2CCCc3ccccc32)s1)c1cccc(F)c1,-23.2% (inactive)
11,Cc1cc(C)cc(OC(C)C(=O)Nc2nc3c(s2)CCCC3)c1 (stereo unspecified),-103% (active)
12,C=C(C)COc1ccc(-c2nc(N)ncc2-c2ccccc2OC)c(O)c1,-62% (active)
13,COc1cccc(/C=C2\SC(=S)N(CCCC(=O)N3CCOCC3)C2=O)c1,9.2% (inactive)
14,Cc1ccccc1N/C(SCc1ccc(Cl)cc1)=C(/C#N)C(N)=O,-65.6% (active)
15,O=C(Cn1cc(-c2nnnn2-c2ccc(Cl)cc2)c(=O)c2ccccc21)c1ccccc1,-98.5% (active)
16,COc1ccc(N2CCN(C(=O)CSCc3nc(-c4ccccc4Cl)oc3C)CC2)cc1,-64.6% (active)
17,CC(OC(=O)CN1C(=O)c2ccccc2C1=O)C(=O)c1ccccc1 (stereo unspecified),6.31% (inactive)
18,CN1CC[C@H](c2c(O)cc(O)c3c(=O)cc(-c4ccccc4Cl)oc23)[C@H](O)C1,-7.55% (inactive)
19,Cc1cccc(-n2ncc(C(=O)N3CCC(C)CC3)c2C2CCN(C(=O)OC(C)(C)C)CC2)c1,1.6% (inactive)
20,C#CCOc1ccc(/C=C2/C(=O)NN(c3ccccc3)C2=O)cc1OC,-66.6% (active)
21,CCc1nc2nc(C)cc(Nc3ccc(F)c(Cl)c3)n2n1,-7.58% (inactive)
22,CCOc1ccc(N2CC(c3nc4ccccc4n3CCOc3ccc(OC)cc3)CC2=O)cc1 (stereo unspecified),-13% (inactive)
23,O=S(=O)(NCCS(=O)(=O)N1CCN(c2ccccc2)CC1)c1ccc(Cl)cc1,-36.9% (inactive)

row,Structure (SMILES),"activity change, negative = inhibition"
1,O=C(CSc1nc(=O)[nH]c2c1CCCC2)Nc1cc(C(F)(F)F)ccc1Cl,6.44% (inactive)
2,COc1ccc(NC(=O)N2CCCC(c3nc(-c4ccc(F)cc4)no3)C2)cc1 (stereo unspecified),2.56% (inactive)
3,CC1=C(c2ccc(C)cc2)S(=O)(=O)NC1=NCCCN1CCN(c2cc(C)ccc2C)CC1,-13.1% (inactive)
4,Cc1ccc(NC(=O)CSc2nc3ccccc3c3nc(CCn4cncc4C)nn23)cc1F,-6.58% (inactive)
5,O=C(NCCCN1CCN(c2cccc(Cl)c2)CC1)c1nnc(Cc2ccc(F)cc2Cl)o1,-19.5% (inactive)
6,COc1ccccc1N1CCN(CCCNC(=O)c2cnn(-c3ccccc3Cl)c2C2CCN(C(=O)OC(C)(C)C)CC2)CC1,-27.8% (inactive)
7,O=C(c1ccc(F)cc1)N1CCCC(c2nc(-c3cccs3)no2)C1 (stereo unspecified),2.8% (inactive)
8,C[C@@H]1CCC[C@H](C)N1CCCC(O)(c1ccccc1)c1ccccn1 (stereo partly specified),5.21% (inactive)
9,COc1cccc(C(=O)NC(=O)Nc2ccc(-c3cc(C(F)(F)F)nn3-c3ccccc3)cc2)c1,-5.11% (inactive)
10,CCc1nc2ccc(C(=O)N3CCN(c4cccc(Cl)c4)CC3)cc2nc1CC,-23.6% (inactive) and -19.3% (inactive)
11,O=C(NC1CC1)c1ccc(-c2ccccc2)cc1,-5.32% (inactive)
12,O=C(O)c1ccc(N/N=C/c2cn(-c3ccccc3)nc2-c2cccs2)cc1,-105% (active)
13,COc1ccc(CCNC(=O)c2cn(C)c3ccc(S(=O)(=O)N(C)C4CCCCC4)cc3c2=O)cc1OC,-10.4% (inactive)
14,CCS(=O)(=O)c1ncc(N(Cc2ccc(F)cc2)Cc2ccco2)c(C(=O)Nc2cc(C)ccc2C)n1,-11.8% (inactive)
15,CCOC(=O)c1[nH]c(C)c(CCC(=O)N2CCN(c3ccccc3)CC2)c1C,-8.52% (inactive)
16,CCOC(=O)c1ccc(NC(=O)c2c(NCc3cccc(OC)c3)sc3c2CCC3)cc1,-35.6% (inactive)
17,CN[C@@H]1[C@@H](O)[C@@H](O[C@@H]2[C@H](O)[C@H](O[C@H]3OC(CN)=CC[C@H]3N)[C@@H](N)C[C@H]2N)OCC1(C)O (stereo partly specified),-9.15% (inactive)
18,COc1ccc(-c2[nH]ncc2/C=N/NC(=O)c2cc(Br)ccc2O)c(OC)c1,-30% (inactive)
19,Cc1ccc(CN2CCc3nc(N4CCN(C)CC4)ncc3C2)cc1,-7.68% (inactive)
20,Cc1cccc(NC(c2cccc(F)c2)c2ccc3ccc(C)nc3c2O)n1 (stereo unspecified),-1.75% (inactive)
21,COc1ccc(N2CCN(C(=O)CNC(=O)c3ccc(Br)o3)CC2)cc1,-3.36% (inactive)
22,Cc1nnc(C(=O)NC(C)(C)c2nc(C(=O)NCc3ccc(F)cc3)c(O)c(=O)n2C)o1,-18.2% (inactive)
